Laboratory results published in the supplement of paper PMC6555819.

Tested on: PPARg:RXRa 270nM:90nM, anti-RXR (NR concentration 270 nM, RXRa partner concentration 90 nM)
Assay: PBM binding z-score (relative to random genomic background probes); higher = stronger binding; sequences stand for … in GC…GCGATTGACAGCGTAGAATGAAGG
How it was run: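 Custom Agilent 4×180K protein-binding microarrays carried double-stranded probes, each with a 34-nt variable region. These regions held direct-repeat seeds, single-nucleotide variants, half-site ablations and random human genomic background sequences. Ligand-free nuclear receptor dimers were incubated on the arrays for 1 h, antibodies against each partner (one per run) detected binding, and scanned fluorescence was regression-normalized. Binding z-scores take the random background probes as reference.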

Sequence	PBM binding z-score
CCTTACGGGTCACTAACAGGTTATAGCATTTGGA	3.78
CCTACTAGGCCAAAGGTCATTGATTCCAATGCTC	10.5
TAGCCTAGGTTATTCAGGGGCCAGTATAGAAAGC	-0.0507
ATCGGAAGGTCGTGAGGTGAGTATACAGAAAGGC	1.63
CGTCCAAGGTCAATGGTAGGTCAGTGAAAGCATT	4.73
TCTAGTTGGTCACGGAGGTCGCACACGACGGGTA	2.28
CCGACTGGGGCAGAAAGGTTACCATGCCATCCGG	2.65
CCTACTGGGCCAAAAAGGTGATTGATGCCGATAA	0.945
TCATATAGGTAAAGGCGAAAGTCGAACGATATGA	2.52
AGAAAGAGGTTAAGATCAGGGAAACAGAATACAT	1.89
TCATATAGGTAAGGGTGAAAGTCGAACGATATGA	3.29
GGAACGAGGGCATTCGACTTGATAGCATGGCGAT	0.717
AGAATGAGGTTATTAAGATCACGGAATTGCGGTC	2.7
ATATGTACGTTAGCTGGGGTCATTCAGACTAGGC	2.27
CCTTTTAGTTGACCATAAGGGCAACCGAAGCTCG	0.669
CCTACTGGGCCAAAGTTCATTGATTCCAATGCTC	9.53
ATTCAAAGTTCAGGACGAGGTAACGTAAAGCACG	2.41
TCATATATGTAATACAGGTGAAAGTCGGCATCTA	3.12
TCTCGGAGGACACGAAAGGTCAGAGTTCGACATC	3.4
GCTAGCAGGCCATATGGGTCACTCAATGACGGGC	1.27

Sequence	PBM binding z-score
CCAGACAGGTGAAAGGTAACTGAGTCTGGTACGC	6.38
AGTCAAAGTTCATCTCGGTAACGTAAGATATGCT	6.19
AATACAGGGTCATCGTAGGCTAGAGTACGCACAG	5.9
CGTCAAAGTTCAACTAAGGTAACGGAAAGCACGC	5.75
AATACAGGTTCACTAGGCCAGAGTAGGTACGAAT	2.98
ATACCATGGTGATCGTGAGGTCGTTGATACTAAC	-0.0472
TCGAGTAGGTTAGGGGCATTCCGAATGGCGTCGA	2.27
AATACAGGGTCATCGTAGGCCAGAGTACGCACAG	6.09
ATCTCTAGGTAAAGCTAGTTCAGTGAATGCAAAT	0.354
GCGACTGGGGCATCAGCAGGTTACCATCACTTAA	0.547
CAAACTAAGTCACAGAGGTCAAAGTCCGTGCGTA	4.78
TGGCCTAGGTCATTCAGGGGCCAGTATAGAAAGC	2.33
CAAACTAGGTCACGAAGGGTCAAAGTCGAATGAC	7.95
TCTTGTAGATCAATAGAGGTTAACAAAGTGCGCT	1.66
TCTTGTCGATCAAGCAGGTTAAGAAAGCCTGAGT	1.21
TAGCCTAGGTCATGCAGGGGCCAGTATAGAAAGC	2.44
CCTCGGAGGACAACAGGAAGTCAGAGCTGCCAGA	-0.726
AGTCAACGTTCACTAGGTAACGTAAGATTCAGCT	0.511
AAAATGAGGTTATACGTAGATCAGGGAAGAAAGT	2.4
TCATATAGTTAAAGGTGAAAGTCGAACGATATGA	3.41
